# Data from ChEMBL document CHEMBL4513216, “Probing the Open Global Health Chemical Diversity Library for Multistage-Active Starting Points for Next-Generation Antimalarials” (ACS Infect Dis, 2020).
# The campaign covered roughly 69,000 compounds. About 8,600 (12%) showed an effect of 50% or more. This excerpt belongs to a sample that is enriched for strong results.
# Test system: Plasmodium berghei
# Assay: Screen against P. berghei liver stage (PbLuc), transformed with Luciferase, at 10uM
# Assay type: functional, HepG2
# Settings: tested at 10 uM
row,SMILES,INHIBITION [%]
1,CCNC(=O)N1CCc2ccc(NC(=O)NCc3ccsc3)cc21,47
2,c1cnnc(N2CCCC2CNCc2cccs2)c1 (configuration not stated),19.5
3,Cc1cc(CN2CCOC(C)(C(=O)N3CCOCC3)C2)no1 (configuration not stated),0.301
4,CCCC(=O)N(C)c1cc(C#N)c2ccccc2n1,-31.7
5,CSc1ccc(CN2CCCC3(CNC(=O)c4ccccc4O3)C2)cc1 (configuration not stated),73.7
6,Cc1ccc2nc(NCCN3CCOCC3)n(C)c(=O)c2c1,-22.4
7,CN(C)c1cc(CNC(=O)c2c(F)cccc2F)ccn1,-7.35
8,CC(C)CC(=O)N1CCC(c2nnc3n2CCCCC3)CC1,-16.5
9,CCn1ccnc1CN1CCOC(Cn2cccn2)C1 (configuration not stated),37.9
10,CCC[C@H]1CN(S(=O)(=O)c2ccc(CC)s2)C[C@@H]1N,52.2
11,O=C1CCCC2(CCN(C(=O)c3ccccn3)CC2)N1,17.4
12,CN(Cc1ccco1)C1COC2(CCN(Cc3nccs3)CC2)C1 (configuration not stated),28.3
13,c1cnc(N2CCC3(COCCN(CC4CC4)C3)C2)nc1 (configuration not stated),46.1
14,Cc1cccc(C)c1OCC(=O)NC(C)c1nnc2n1CCC2 (configuration not stated),-29.2
15,O=C(CS(=O)(=O)c1ccccn1)NC1CCCc2ccccc21 (configuration not stated),-17.8
16,O=C(NC1CCCCC1)NC1CCCc2c1cnn2CCO (configuration not stated),-9.93
17,Cc1cccc(=O)n1CCCNc1ncnc2c1CCNCC2,-1.98
18,Cc1cc(C2CCCN(C(=O)c3c(C)noc3C)C2)n[nH]1 (configuration not stated),-2.37
19,CCOC(=O)N1CC(=O)N(Cc2ccc(OC)cc2)CC(O)C1 (configuration not stated),68.4
20,O=C1COc2ccc(Br)cc2CN1CC1CC1,0.0996
21,Cc1nn(C)c2nc(N3CCC(C(O)c4ccccn4)CC3)sc12 (configuration not stated),55.4
22,COCCN(C)C[C@@H]1CN(C(=O)c2ccc(SC)cc2)C[C@@H]1CO,19.4
23,CN(C)C[C@@H]1CCC[C@@H]2CN(c3nccc(C(F)(F)F)n3)C[C@@H]21,-3.58

row,SMILES,INHIBITION [%]
1,Cc1cncnc1C1CCN(CCO)CC1,-20.6
2,O=C(O)CCC(=O)Nc1nn(Cc2ccc(F)cc2)cc1Cl,46.6
3,Cc1cnc(CN(C)C2CCN(Cc3sc(C)nc3C)C2)o1 (configuration not stated),21.6
4,CCn1ccnc1CN1CCN(c2ncnc3ccccc23)CC1,-66.4
5,CNC(=O)CN1CCC(NC2CSCCc3ccccc32)CC1 (configuration not stated),-18.9
6,O=C(c1ccccc1)N1CCCC2(CCN2Cc2cccc(F)c2)C1 (configuration not stated),61.1
7,Cc1cccc(NCc2ncc(C(C)(C)C)o2)c1,72.2
8,OC[C@H]1CCN(Cc2ccc3ccccc3n2)C[C@@H]1O,2.25
9,CCn1cc(CN2CCCC(c3[nH]ncc3S(C)(=O)=O)C2)cn1 (configuration not stated),57.2
10,COc1ncccc1CNC(=O)N(Cc1ccc(F)cc1F)C1CC1,48.2
11,COc1cc(NC(=O)N(C)C(C2CC2)C2CC2)ncn1,88.4
12,N#Cc1cc(Br)ccc1NC1CCN(CC(N)=O)CC1,45.4
13,O=C(CCOc1ccccc1)N1CCCC(n2cncn2)C1 (configuration not stated),-13.255
14,Cc1cc(C)n(CC(C)CNC(=O)NCc2c(C)cc(C)[nH]c2=O)n1 (configuration not stated),42.3
15,c1cc(CN2CCC3(CC2)COC(COCC2CC2)C3)ccn1 (configuration not stated),1.9
16,O=C(NCCCOCc1ccco1)c1cccnc1N1CCOCC1,18.2
17,CCc1nc(C)c(C(=O)NCC2COc3cc(OC)ccc3C2)o1 (configuration not stated),53.2
18,NC(=O)C1=NC2=NS(=O)(=O)c3ccccc3N2N1Cc1ccc(Cl)cc1,59.7
19,CCOCCCNC(=O)CN(c1cccc(F)c1)S(C)(=O)=O,30
20,COc1ccc(CNc2c(N3CCN(C)CC3)c(=O)c2=O)cc1,31.8
21,CC(C)NC(=O)Nc1ccc(-c2nc3c([nH]2)CCNC3)cc1,-100
22,CCOCCN1CCN(c2ncccc2C#N)CC1CC (configuration not stated),4.03
23,CCN1CCN(Cc2nc(CC(C)C)no2)CC1,16.45

row,SMILES,INHIBITION [%]
1,CCn1cc2[nH]c(OC)c(CNC(=O)C3CCS(=O)(=O)CC3)cc-2c1=O,-21.8
2,COc1cc(OC)cc(C(=O)N2CCOCC2c2[nH]ncc2C)c1 (configuration not stated),46.25
3,CN1CCN(C2CCN(Cc3noc(-c4ccccc4)n3)CC2)C1=O,8.11
4,CC/C=C(/C)C(=O)NS(=O)(=O)c1ccc(C#N)cc1C(F)(F)F,-7.53
5,CN(c1ccc(C(=O)NCCCN2CCCC2)c(Cl)c1)S(C)(=O)=O,40.9
6,Cc1c(C(=O)N2CCC(c3nc(C)n4ccsc34)CC2)cnn1C,42.6
7,CNC(=O)c1nc2c(s1)CCN(C(=O)c1ccccc1)CC2,1.9
8,CC(=O)Nc1ccc(C(=O)NCCCn2cccc2)cc1,18.7
9,CC(C)CC(NC(=O)Nc1ccc(F)c(Cl)c1)C(=O)O (configuration not stated),-20.3
10,O=C(NCc1ccccn1)NC1CCCN(c2ncccn2)C1 (configuration not stated),23
11,O=C(c1ccnnc1)N1C[C@H](OCC2CC2)[C@H]2COC[C@H]21,-2.25
12,Cc1ccc(C(=O)N2CCC3(CC2)CN(c2ccccn2)CCO3)cc1,49.7
13,COc1ccc2[nH]c3c(N(C)CC4OCCO4)ncnc3c2c1,-112
14,CN(C)C(=O)NC1COC2(CCN(Cc3ccc(Cl)c(F)c3)CC2)C1 (configuration not stated),39.2
15,COCc1nc2ncc3c(=O)n(-c4ccccc4OC)ccc3n2n1,66.9
16,CC(=O)N1CC[C@@H]2O[C@@H](COCc3csc(C)n3)CC[C@@H]21,6.6
17,Cc1ccc(N2CCCC3(COCCN(c4cnccn4)C3)C2)nn1 (configuration not stated),-22.1
18,CN(C)Cc1ccc(C(=O)N2CCCC(n3cccn3)C2)cc1 (configuration not stated),61.9
19,CCN1CC[C@@]2(C(=O)Nc3ccccc3)CCN(S(C)(=O)=O)CC[C@@H]12,35.8
20,CC(=O)c1ccc(N2CCC3(CCC(=O)N(C4CC4)C3)CC2)nc1,-25.7
21,Cc1cc2n(n1)CC(CNCc1ccc(Oc3ccccc3)nc1)CN2 (configuration not stated),21.55
